Lassa entry inh – blocks Lassa virus binding to or entry into cells; Lassa virus pseudotype entry inhibition, cell reporter; Potency, µM (series often up to 37.9 µM), usual class: inhibitors; 300,000 compounds, 1.2% hits; calls by dose curve; tested in HEK293 cells; further: nearly all actives have a fitted effect of over 50% in size
FMDV inh – antivirals against foot and mouth disease virus; FMDV antiviral cell-based qHTS; Potency, µM (top dose mostly 57.9 µM), usual class: inhibitors; 410,000 compounds, 1.2% hits; AID 1159524; calls by dose curve; tested in HEK293T cells; further: read-out not given here; nearly all actives have a fitted effect of over 45% in size
Sm TGR inh – inhibitors of Schistosoma mansoni thioredoxin glutathione reductase. 360,000 compounds, 3% hits. Potency, µM (titrated, usually from 114 µM), usual class: inhibitors. purified TGR, DTNB reduction, TNB absorbance 405 nm. Q962Y6; active means well fitted inhibition curve with a large enough effect; inconclusive means small, poorly fitted or top-dose-only effect; inactive means no such curve, though single readings can be large or run the other way; further: nearly all actives have a fitted effect of over 60% in size
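Kinetic colorimetric format: TGR-catalysed, NADPH-driven DTNB reduction monitored via TNB absorbance. Enzyme dispensed at 20 nM; compound exposure 15 min at room temperature before reaction start.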
VACV mCherry inh – vaccinia inhibition (mCherry reporter) | Vaccinia virus mCherry reporter infection, fluorescence | Potency, µM (doses to about 36.5 µM), hits mostly inhibitors | 310,000 compounds, 0.63% hits; calls by dose curve; tested in A549 cells; further: nearly all actives have a fitted effect of over 35% in size
Vaccinia Venus – inhibitors of vaccinia virus (Venus reporter) | Vaccinia virus Venus reporter expression, fluorescence | Potency, µM (titrated, usually from 36.5 µM), most hits filed as inhibitors | 330,000 compounds, 0.46% hits; calls by dose curve; tested in A549 cells; further: nearly all actives have a fitted effect of over 30% in size
Marburg entry inh – blocks Marburg virus binding to or entry into cells | Marburg virus pseudotyped entry inhibition, cell reporter | Potency, µM (titrated, usually from 37.8 µM), hits mostly inhibitors | 300,000 compounds, 1.8% hits | AID 540276; calls by dose curve; tested in HEK293 cells
Numbers stand for hits; [ ] = another dose, or the depositor's remark. In the library only some 5.4% were active in any assay of this set; here they are far more common.

`Cc1cc(=O)oc2cc(OCC(=O)NCCCN3CCCC3=O)c(Cl)cc12` gave FMDV inh inactive and Sm TGR inh 79µM.
COc1cc(NC(=O)Cn2c(C)cc(C)c(C#N)c2=O)cc(OC)c1 was read as Lassa entry inh inactive, FMDV inh inactive, Sm TGR inh inactive, VACV mCherry inh inactive and Vaccinia Venus inactive.
`Cc1ccc(Cl)cc1N1CCN(C(=O)C2CCN(c3nnc(-n4cccc4)s3)CC2)CC1` gave FMDV inh inconclusive and Sm TGR inh inactive.
`COc1cccc(-n2c(SCc3ccccc3C)nc3c([nH]c4ccccc43)c2=O)c1` gave Lassa entry inh inactive, FMDV inh inactive, Sm TGR inh inactive, VACV mCherry inh inactive and Vaccinia Venus inactive.
For COc1cccc(NC(=O)c2ccc(NCCCN3CC(C)CC(C)C3)c([N+](=O)[O-])c2)c1 (centres undefined) the results were Lassa entry inh inactive, FMDV inh inactive, Sm TGR inh inactive, VACV mCherry inh inactive, Vaccinia Venus inactive and Marburg entry inh inactive.
`COc1ccc(S(=O)(=O)N2CCCC(C(=O)N3CCN(c4ccccc4)CC3)C2)cc1Cl` (centres undefined) gave Lassa entry inh inconclusive, FMDV inh 35µM, Sm TGR inh inactive, VACV mCherry inh inactive, Vaccinia Venus inactive and Marburg entry inh inactive.
Screening N#C/C(=C\c1c[nH]c2ccc(Br)cc12)c1ccccn1 returned Lassa entry inh inconclusive, FMDV inh inactive, Sm TGR inh inactive, VACV mCherry inh inconclusive, Vaccinia Venus inactive and Marburg entry inh 13µM.
CCOC(=O)CCS(=O)(=O)c1nc(-c2ccccc2)cc(C(F)(F)F)n1 was read as Lassa entry inh 13µM, FMDV inh 20µM, Sm TGR inh 28µM, VACV mCherry inh 11µM, Vaccinia Venus inconclusive and Marburg entry inh 6.3µM.
Screening Cc1ccc(-n2c(C)nc3c(cnn3-c3ccccc3C)c2=O)cc1F returned Lassa entry inh inactive, FMDV inh inactive, Sm TGR inh inactive, VACV mCherry inh inactive, Vaccinia Venus inactive and Marburg entry inh inactive.
CN(C)S(=O)(=O)c1cccc(C(=O)N2CCc3ccccc32)c1 was read as Lassa entry inh inactive, FMDV inh inactive, Sm TGR inh inactive, VACV mCherry inh inactive, Vaccinia Venus inactive and Marburg entry inh inconclusive.
Cc1ccc(-c2nn(-c3ccccc3)cc2/C=C/C(=O)O)o1 was read as Lassa entry inh inactive, FMDV inh inactive, Sm TGR inh 31.6µM and Marburg entry inh inactive.
COc1ccccc1N1C(=O)CC(Sc2nc(C)cc(C)n2)C1=O (centres undefined) was read as Lassa entry inh inactive, Sm TGR inh inactive, VACV mCherry inh inactive, Vaccinia Venus inactive and Marburg entry inh inactive.
`CC1(C)NC(C)(C)/C(=C\c2cccs2)C(=O)C1=O` gave Lassa entry inh inactive, FMDV inh inactive, Sm TGR inh inactive, VACV mCherry inh inconclusive, Vaccinia Venus inactive and Marburg entry inh 12.6µM.
For COC(=O)c1cccc(Cn2c(Cl)c(/C=N/NC(=O)c3ccco3)sc2=O)c1 the results were FMDV inh inactive and Sm TGR inh 35µM.
Screening O=C(CCc1nnc2n(Cc3ccc(Cl)cc3)c(=O)c3ccccc3n12)NCCN1CCCC1 returned Lassa entry inh inconclusive, FMDV inh inactive, Sm TGR inh inactive, VACV mCherry inh inactive, Vaccinia Venus inconclusive and Marburg entry inh 10µM.
For Cc1ccc2[nH]c(=O)c(CN(Cc3ccccc3)Cc3nnnn3Cc3ccco3)cc2c1 the results were VACV mCherry inh inactive and Vaccinia Venus inactive.
For Nn1cnnc1N/N=C/c1ccc(Cl)cc1Cl the results were Lassa entry inh inconclusive, FMDV inh inactive, Sm TGR inh inactive, VACV mCherry inh 8.9µM, Vaccinia Venus inconclusive and Marburg entry inh inconclusive.
`CC(C)(C)c1ccc(C(=O)Nc2ccc(CC(=O)O)cc2)o1` gave Lassa entry inh 2.3µM, FMDV inh 0.79µM, Sm TGR inh inactive, VACV mCherry inh inactive, Vaccinia Venus inactive and Marburg entry inh inconclusive.
Screening CCOC(=O)N1CCN(C(=O)c2ccc3c(c2)N(Cc2ccccc2F)C(=O)c2ccccc2S3(=O)=O)CC1 returned Lassa entry inh inactive, FMDV inh inactive, Sm TGR inh inactive, VACV mCherry inh inactive, Vaccinia Venus inactive and Marburg entry inh inactive.
For CCOC(=O)Cc1ccc(Nc2nc(NCc3ccccc3)nc3ccsc23)cc1 the results were FMDV inh 28.2µM, VACV mCherry inh inactive and Vaccinia Venus inactive.
O=C(NCc1cccs1)C(Cc1ccccc1)n1cccc1 (centres undefined) was read as FMDV inh inactive, Sm TGR inh 40µM, VACV mCherry inh inactive and Vaccinia Venus inactive.
Screening COC(=O)[C@@H]1CCCN1Cc1ccc2c(c1)CN(Cc1cccn1-c1ccc(Cl)cn1)CCO2 returned FMDV inh inactive, VACV mCherry inh inactive and Vaccinia Venus inactive.
C=C(C(C)=O)C(O)C=Cc1ccco1 (centres undefined) was read as Marburg entry inh inactive.
Screening CCc1cccc(NC(=O)c2ccc(NC(=O)N3CCSc4ncccc43)cc2)c1 returned Lassa entry inh inactive, FMDV inh 28µM, Sm TGR inh inactive, VACV mCherry inh inconclusive and Vaccinia Venus inconclusive.
Screening Cc1cc(C)n2nc(-c3cccnc3)nc2n1 returned Lassa entry inh inactive, FMDV inh inactive, Sm TGR inh inactive, Vaccinia Venus inactive and Marburg entry inh inactive.
Screening C#CCN(C[C@H]1[C@H](OC(=O)Nc2cccs2)[C@H](OC(=O)Nc2cccs2)C[C@H]2C(=O)N(c3ccccc3)C(=O)[C@@H]12)S(=O)(=O)c1ccc(C)cc1 returned FMDV inh inactive, VACV mCherry inh inactive and Vaccinia Venus inactive.
For CCC1CCC(C(=O)NNC(=O)c2cc(-c3ccco3)[nH]n2)CC1 (centres undefined) the results were Lassa entry inh inactive, FMDV inh inactive, Sm TGR inh 22.4µM, VACV mCherry inh inactive, Vaccinia Venus inactive and Marburg entry inh inactive.
CCC(=O)Nc1cccc(NC(=S)NC(=O)c2cccc(C)c2)c1 was read as Lassa entry inh inconclusive, FMDV inh inactive, Sm TGR inh 39.8µM, VACV mCherry inh inactive, Vaccinia Venus inactive and Marburg entry inh inconclusive.
Screening CCC1C/C(=C\c2cc(OC)c(OC)cc2OC)C(=O)/C(=C/c2cc(OC)c(OC)cc2OC)C1 (centres undefined) returned FMDV inh inconclusive and Sm TGR inh inactive.
`CCC(C)NS(=O)(=O)c1ccc(S(=O)(=O)N(CCc2ccc(OC)c(OC)c2)Cc2cccs2)cc1` (centres undefined) gave Lassa entry inh inconclusive, FMDV inh inactive, Sm TGR inh inactive, VACV mCherry inh inconclusive, Vaccinia Venus inactive and Marburg entry inh 3.5µM.
Cc1ccc(N2C(=O)C[C@H](Cn3nc(C)cc3C)C2=O)cc1 was read as Marburg entry inh inactive.
CCc1ccc(S(=O)(=O)/N=C2\C=CC(=O)c3ccccc32)cc1 was read as Sm TGR inh 8.9µM.

Assay outcomes deposited in PubChem BioAssay by National Center for Advancing Translational Sciences (NCATS).
